An excerpt weighted towards active compounds, which were near 2.4% of everything screened.
D2 PAM-1 – D2 dopamine receptor (human) potentiation. AID 485347. HEK293 T-REx D2, calcium flux, EC20 dopamine potentiation. P14416. 340,000 tested, 0.34% active. potentiation, % at 10 µM;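 active = potentiation over 3 SD above the plate norm, cut at about 30% in these data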; also: 0% is about no effect
Target sequence (P14416 whole entry, looked up): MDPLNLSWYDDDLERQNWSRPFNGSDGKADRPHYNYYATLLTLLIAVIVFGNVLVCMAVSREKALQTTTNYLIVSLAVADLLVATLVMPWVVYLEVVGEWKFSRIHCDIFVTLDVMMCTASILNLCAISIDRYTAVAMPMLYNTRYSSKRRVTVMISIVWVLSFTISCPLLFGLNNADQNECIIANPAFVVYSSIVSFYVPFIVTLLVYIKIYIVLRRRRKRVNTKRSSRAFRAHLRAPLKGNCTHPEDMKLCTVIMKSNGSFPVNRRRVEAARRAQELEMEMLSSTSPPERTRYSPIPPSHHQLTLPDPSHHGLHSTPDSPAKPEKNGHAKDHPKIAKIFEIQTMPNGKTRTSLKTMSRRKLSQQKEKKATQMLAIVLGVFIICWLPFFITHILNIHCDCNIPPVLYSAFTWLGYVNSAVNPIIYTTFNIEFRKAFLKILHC
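Potentiation of an EC20 dopamine calcium response measured kinetically over 180 s, after a preceding 180 s compound-only read flagging agonists. Cells: inducible Hek293 Trex D2 line, 4000/well, cultured overnight at 30 C before dye loading.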
D2 antag – antagonists of human D2 dopamine receptor | P14416 | HEK293 TREx D2 cells, calcium flux, dopamine EC80 | 340,000 tested, 2% active | inhibition, % at 10 µM; in the data active = inhibition above about 30%; inactive = below that, where a call was filed; also: 0% is about no effect
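Calcium mobilization kinetics were recorded at 1 s intervals in tetracycline-induced HEK293 T-REx D2 cells, first for 180 s after compound addition and then 180 s after EC80 dopamine.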
D2 ag-1 – human D2 receptor agonism in beta-arrestin assay. AID 624465. activation, % (test concentration not listed). DiscoveRx PathHunter D2 beta-arrestin, luminescence, 90 min; 100% = 57 uM dopamine signal. P14416. 360,000 tested, 0.084% active; in the data active = activation above about 40%; inconclusive = between about 15% and that limit
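Agonist mode: compounds alone added to overnight-plated D2 PathHunter cells for 90 min at 37 C, with 57 uM final dopamine (EC100) defining full response. Beta-arrestin recruitment detected by chemiluminescent reagent, read after 1 h at ambient temperature.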
D2 ag-2 – agonists of human D2 dopamine receptor. P14416. HEK293 T-REx D2 cells, calcium flux agonist mode. activation, % at 2 µM. 340,000 tested, 0.53% active;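 active = activation over 3 SD above normal in the single-dose calcium agonist read, cut at about 30% in these data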; also: 0% is about no effect
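Calcium-flux readout, 1 cycle/sec over 180 s following compound pin transfer, in inducible HEK293 Trex D2 cells (force-coupled); dopamine controls included. Positive calcium responses during this window marked compounds as potential agonists.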
D2 PAM-2 – potentiates the human D2 dopamine receptor allosterically. P14416. potentiation, % (concentration not given with the values). DiscoveRx D2 beta-arrestin cells, luminescence, 90 min; 100% = 57 uM dopamine signal. 360,000 tested, 0.23% active; in the data active = potentiation above about 50%; inconclusive = mostly about 30% to 49%
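D2 cells co-treated with compound plus 50 nM dopamine (EC20) for 90 min at 37 deg C to detect potentiation. Beta-arrestin recruitment was read as enzyme-fragment luminescence after 1 h at ambient temperature. Full response was set by 57 uM dopamine.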
The depositor's hits bear a star; ? = inconclusive; / = not tested or not shown.

SMILES	D2 PAM-1	D2 antag	D2 ag-1	D2 ag-2	D2 PAM-2
COC(=O)c1cc(S(=O)(=O)N2CCC(c3cc(OC)ccc3OC)C2)c[nH]1 (stereo unspecified)	83*	-11	3	0	-5
CCOC(=O)c1c(C)c(C(=O)NCc2ccc(Cl)cc2)c(C)n1C	-26	/	/	0	/
COC(=O)CSc1nnc(COc2ccc3ccccc3c2)o1	9	13	5	0	2
COc1ccc(CN2CCC(n3nccc3NC(=O)c3ccc4c(c3)OCO4)CC2)cc1C	-12	45*	2	1	-32
CCN1CCCC1CNC(=O)c1ccccc1Cl (stereo unspecified)	/	/	-1	/	-13
Cc1cccc(C(C)C)c1NC(=O)COC(=O)CN1C(=O)C2CC=CCC2C1=O (stereo unspecified)	5	-3	-4	1	-11
CCOc1ccc(CNC(=O)C2CCN(c3nc4ccccc4nc3C(F)(F)F)CC2)cc1OC	7	/	/	0	/
O=C1C(Cl)=C(NCc2cccnc2)C(=O)c2ccccc21	7	34*	?	0	7
O=C(NNC(=S)Nc1ccccc1)c1ccncc1	31*	-21	-7	0	-10
CCCCOC(=O)/C(=C\c1ccc([N+](=O)[O-])o1)NC(=O)c1ccccc1	36*	-14	0	0	15
Cc1sc2ncnc(SCC(=O)NC3CCCC3)c2c1C	/	32*	-2	-3	-1
COc1ccc2c(c1)Sc1ccccc1N2CCN(C)C	/	40*	-4	-2	-37
Cc1cc(=O)n2nc(N3CCC(C(=O)Nc4ccc(Br)c(C)c4)CC3)sc2n1	11	/	/	0	/
Cc1cc2c(n1-c1ccc(C(=O)NCc3ccccc3Cl)cc1)CCCC2	-8	/	/	1	/
Nc1ccc(-c2nc3ccc(-c4nc5ccccc5o4)cc3[nH]2)cc1	2	-21	3	0	65*
N#CC(C(=O)NC1CCCCC1)c1nc2ccccc2nc1N1CCOCC1 (stereo unspecified)	-2	-1	/	-1	/
CC(C)(Oc1ccc(Cl)cc1)C(=O)NC1CCN(Cc2ccccc2)CC1	-27	72*	0	-2	-7
CCCc1nnc(NC(=O)c2cc(=O)c3ccccc3o2)s1	10	/	/	-1	/
CCn1nnc2cc(C(=O)Nc3ccc(Cl)cc3C)ccc21	-5	/	/	/	/
COc1ccccc1/C=C/c1nc2ccccc2n1C(C)C	-33	/	/	-1	/
CCOC(=O)c1[nH]c2ccc(F)cc2c1NC(=O)CCN1CCOCC1	1	2	-5	2	-9
Cc1nn(Cc2ccc(Cl)c(Cl)c2)c(C)c1NC(=O)c1noc2c1CCc1ccccc1-2	6	/	/	1	/
O=C1C(c2ccc(C(F)(F)F)cc2)=C(Nc2ccc(Cl)cc2)c2ccccc21	11	/	/	/	/
Cc1ccc(/C=N/n2cnc3sc(C)c(C)c3c2=O)o1	47*	-4	-2	0	-5
CCN(CC)S(=O)(=O)c1ccc(NC(=O)Cn2c(=O)sc3ccccc32)cc1	3	43*	-1	1	-12
SMILES	D2 PAM-1	D2 antag	D2 ag-1	D2 ag-2	D2 PAM-2
Cc1ccc(/C=C/C(=O)Nc2nccs2)o1	1	11	8	0	53*
COc1ccccc1CN1CC(C(=O)NCc2cccc(Cl)c2)CCC1=O (stereo unspecified)	-10	36*	-3	0	-6
Fc1ccc(-c2csc(=S)[nH]2)cc1	-2	31*	-2	0	-4
CCC1(C)N=C(N)Nc2nc3cc(C)c(C)cc3n21 (stereo unspecified)	-10	35*	0	-1	-26
CCc1nn(CC(=O)NCC(C)c2ccccc2)c(=O)c2cc3c(OC)cccc3n12 (stereo unspecified)	15	/	/	0	/
NC(=O)CCC(NC(=O)c1ccc(Cl)cc1)C(=O)NCCc1ccc2c(c1)OCCO2 (stereo unspecified)	8	42*	-6	0	-11
N/C(Cc1ccc(Cl)cc1Cl)=N\OC(=O)c1ccccc1	-14	-43	63*	0	22
CCOc1ccc(C(=O)Nc2ccc3nc(SCC(=O)N4CCc5ccccc54)sc3c2)cc1	-10	/	/	3	/
CC1=C(C(N)=O)C(c2cccnc2)n2nc(SCc3ccccc3Cl)nc2N1 (stereo unspecified)	0	35*	0	-2	1
COc1ccc(-n2nc(C(=O)NCC(=O)N3CCCC(C)C3)c3ccccc3c2=O)cc1Cl (stereo unspecified)	32*	-18	5	0	2
NS(=O)(=O)c1ccc(NC(=O)/C=C/c2cccc(Cl)c2)cc1	-11	35*	6	0	-10
CCCOc1cccc(C2c3c(oc4ccc(F)cc4c3=O)C(=O)N2c2nc(C)c(C(C)=O)s2)c1 (stereo unspecified)	4	/	/	/	/
CCOc1ccccc1N1CC(c2nc3ccccc3n2CCOc2ccccc2OC)CC1=O (stereo unspecified)	9	/	/	5	/
Cc1noc(C)c1S(=O)(=O)N1CCC(C(=O)NCCC2=CCCCC2)CC1	-1	-24	-3	0	-12
COc1ccc(NC(=O)COC(=O)Cn2cnc3ccccc3c2=O)cc1OC	0	-11	-2	1	-6
CCOC(=O)C1=C(O)C(=O)N(c2ccc(S(N)(=O)=O)cc2)C1c1cccc([N+](=O)[O-])c1 (stereo unspecified)	4	22	0	0	2
O=C(OCCN1C(=O)c2ccccc2C1=O)c1cc(S(=O)(=O)N2CCOCC2)ccc1Cl	15	-7	3	0	-7
CC(O)CNc1nc2c(c(=O)n(Cc3ccc(Br)cc3)c(=O)n2C)n1C (stereo unspecified)	10	4	6	-1	52*
CN(C(=O)c1cc(-c2ccccc2O)on1)c1ccccc1	10	/	/	-1	/
COc1cc(C2NC(=O)NC(C)=C2C(=O)Nc2cc(C)cc(C)c2)ccc1O (stereo unspecified)	1	/	/	-1	/
COc1cccc(C2CC(=O)Nc3cc(OC)c(OC)cc32)c1 (stereo unspecified)	6	27	3	0	4
CC1CCc2nc(NC(=O)CN3CCN(Cc4ccc5c(c4)OCO5)CC3)sc2C1 (stereo unspecified)	-36	72*	0	0	-31
Cc1oc2c(C)c(O)ccc2c(=O)c1-c1ccc2ccccc2n1	-4	44*	-3	0	-15
O=C(CN1CCN(c2ccc(O)cc2)CC1)Nc1ccc(S(=O)(=O)N2CCCC2)cc1	/	/	49*	/	28
CN(C)c1nc2n(c(=O)n1)CCS2	16	0	0	0	1

Assay outcomes (PubChem)
